MEKK2mut PB1 HTS: MEK5 binding signal on mutant MEKK2 PB1, primary screen, biochemical, multiplex bead flow cytometry, Alexa488-MEK5 | Alexa488-MEK5 binding to MEKK2 mutant | percent response, % at 10 µM | 0.35% of 290,000 active | AID 1530, 2009; in the data active = percent response above about 24%, passing the limit was not always enough
PREPL inh: PREPL enzyme inhibitors, primary screen, biochemical, fluorescence polarization; Prolyl endopeptidase-like (Homo sapiens), Q4J6C6; recombinant PREPL, fluorescence polarization activity-based probe; inhibition, % at 5.96 µM; 0.68% of 320,000 active; AID 2751, 2010; in the data active = inhibition above about 43%
Target sequence (Q4J6C6 whole entry, looked up): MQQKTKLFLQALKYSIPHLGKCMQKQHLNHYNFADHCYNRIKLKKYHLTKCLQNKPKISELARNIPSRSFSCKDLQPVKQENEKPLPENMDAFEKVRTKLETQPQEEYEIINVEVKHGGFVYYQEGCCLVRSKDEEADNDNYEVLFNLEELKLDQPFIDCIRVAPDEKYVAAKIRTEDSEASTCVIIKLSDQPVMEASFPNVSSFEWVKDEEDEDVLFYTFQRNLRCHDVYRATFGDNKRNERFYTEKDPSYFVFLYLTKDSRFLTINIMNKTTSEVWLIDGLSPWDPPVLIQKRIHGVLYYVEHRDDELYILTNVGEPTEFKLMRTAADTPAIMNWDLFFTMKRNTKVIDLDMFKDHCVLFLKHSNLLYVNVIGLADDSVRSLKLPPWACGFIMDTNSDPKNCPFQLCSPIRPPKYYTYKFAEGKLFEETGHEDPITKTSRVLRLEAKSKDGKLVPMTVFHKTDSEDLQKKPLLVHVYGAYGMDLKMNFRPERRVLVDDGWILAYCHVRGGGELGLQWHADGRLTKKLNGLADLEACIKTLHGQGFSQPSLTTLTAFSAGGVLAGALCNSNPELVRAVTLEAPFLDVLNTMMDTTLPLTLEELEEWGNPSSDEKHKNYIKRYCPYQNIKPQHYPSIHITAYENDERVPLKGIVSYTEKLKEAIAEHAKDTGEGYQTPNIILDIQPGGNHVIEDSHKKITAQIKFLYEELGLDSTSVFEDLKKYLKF
UBC13 polyUb: UBC13 polyubiquitin chain formation inhibitors, primary screen, biochemical, TR-FRET, uHTS. inhibition, % at 20 µM. AID 485273, 2010. Ubiquitin-conjugating enzyme E2 N (Homo sapiens), P61088. 0.47% of 330,000 active; in the data active = inhibition above about 45%, passing the limit was not always enough
MEKK3 PB1 HTS: modulators of MEKK3-MEK5 PB1 binding, primary screen, biochemical, wildtype MEKK3, multiplex bead flow cytometry, Alexa488-MEK5; Mitogen-activated protein kinase kinase kinase 3 (Homo sapiens), Q99759; bead-based flow cytometry, Alexa488-MEK5 binding to MEKK3; actives lie on both sides; 0 = blocked by unlabeled MEK5, 100 = vehicle; 1.4% of 290,000 active; binding response (% of control), % at 10 µM;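 active = binding response more than 3 SD above or below the average of its plate-row segment, actives on both sides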;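 note: Alexa488 bead fluorescence after subtracting the streptavidin-only scavenger bead signal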
ATG4B inhibitor: ATG4B protease inhibitors, primary screen, biochemical, fluorescence, uHTS; Cysteine protease ATG4B (Homo sapiens), Q9Y4P1; ATG4B cleavage of LC3-PLA2, NBD-HPC fluorescence, 1 h; inhibition, % at 8.33 µM; 0.51% of 340,000 active; AID 504462, 2011; in the data active = inhibition above about 40%
MEKK2wt PB1 HTS: modulators of MEK5 binding to wildtype MEKK2, primary screen, biochemical, multiplex bead flow cytometry, Alexa488-MEK5 | 1.1% of 290,000 active | AID 1531, 2009 | binding response (% of control), % at 10 µM | Mitogen-activated protein kinase kinase kinase 2 (Homo sapiens), Q9Y2U5 | Alexa488-MEK5 binding to MEKK2 WT; actives lie on both sides; in the data active = binding response below about 67% or above about 130%
MEKK2wt confirm: modulators of MEK5 binding to wildtype MEKK2, confirmation, biochemical, single concentration, multiplex bead flow cytometry. shares compounds with MEKK3 PB1 HTS. Alexa488-MEK5 binding to MEKK2 WT; actives lie on both sides. binding response (% of control), % at 10 µM. 2.4% of 5,900 active. AID 1892, 2009; in the data active = binding response below about 16% or above about 210%; inactive = in between
MEKK2mut-MEK5: mutant MEKK2 PB1-MEK5 binding signal retest – biochemical, single concentration, multiplex bead flow cytometry, confirmation. shares compounds with MEKK3 PB1 HTS. Alexa488-MEK5 binding to MEKK2 mutant. percent response, % at 10 µM. 2% of 5,900 active. AID 1893, 2009; in the data active = percent response mostly above about 71%, no sharp cut-off; inactive = mostly below about 38%;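 note: higher means compound restores mutant binding toward wildtype level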
MEKK3-MEK5 inh: MEKK3 wild-type PB1 binding to MEK5, inhibitors, confirmation, biochemical, bead multiplex flow cytometry, single concentration, wildtype; 1.8% of 5,900 active; binding response (% of control), % at 10 µM; AID 1894, 2009; Alexa488-MEK5 binding to MEKK3; active compounds read low; shares compounds with MEKK3 PB1 HTS;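 active = binding response below 72% of control, or above a set upper limit, though filed actives all read lower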;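 note: lower values mean stronger disruption of MEK5 binding to MEKK3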
Hits are given with their value; [ ] = dose if it differs, or a comment. Sampled rows, rich in hits. Any-hit rate of the full collection: about 3.1%.

For CC(=O)OC1OCCOC1NC(=S)NCc1ccco1 (stereo not given) the results were MEKK2mut PB1 HTS inactive, PREPL inh inactive, UBC13 polyUb inactive, MEKK3 PB1 HTS 1.0[inhibitor], ATG4B inhibitor inactive, MEKK2wt confirm inactive, MEKK2mut-MEK5 inactive and MEKK3-MEK5 inh inactive.
For OC(CN1CCN(c2ccccn2)CC1)Cn1c2ccccc2c2ccccc21 (stereo not given) the results were MEKK2mut PB1 HTS inactive, PREPL inh inactive, UBC13 polyUb inactive, MEKK3 PB1 HTS inactive, ATG4B inhibitor inactive and MEKK2wt PB1 HTS inactive.
`Cc1c(/C=C(\C#N)C(=O)NCc2ccccc2)cc(C#N)n1C` gave MEKK2mut PB1 HTS inactive, PREPL inh inactive, UBC13 polyUb inactive, MEKK3 PB1 HTS inactive, ATG4B inhibitor inactive and MEKK2wt PB1 HTS inactive.
For O=C(c1c[nH]c(C(=O)C(Cl)(Cl)Cl)c1)c1ccc(F)cc1Cl the results were MEKK2mut PB1 HTS inactive, PREPL inh inactive, UBC13 polyUb inactive, MEKK3 PB1 HTS 1.0[inhibitor], ATG4B inhibitor inactive, MEKK2wt PB1 HTS -2.0[inhibitor], MEKK2wt confirm inactive, MEKK2mut-MEK5 inactive and MEKK3-MEK5 inh inactive.
For COc1ccc(/C=C/C(=O)OCC(=O)NC(C)CCc2ccccc2)cc1 (stereo not given) the results were PREPL inh inactive, UBC13 polyUb inactive and ATG4B inhibitor inactive.
Cc1cccc(S(=O)(=O)Nc2nc3ccccc3nc2OC(C)C)c1 was read as MEKK2mut PB1 HTS inactive, PREPL inh inactive, UBC13 polyUb inactive, MEKK3 PB1 HTS inactive, ATG4B inhibitor inactive and MEKK2wt PB1 HTS inactive.
CN(C)S(=O)(=O)c1ccc(SCC(=O)N2CC(=O)Nc3ccccc32)nc1 was read as PREPL inh inactive, UBC13 polyUb inactive and ATG4B inhibitor inactive.
For COc1cc(C#N)c(NC(=O)CN2CCN(CCO)CC2)cc1OC the results were MEKK2mut PB1 HTS inactive, PREPL inh inactive, UBC13 polyUb inactive, MEKK3 PB1 HTS 47[inhibitor], ATG4B inhibitor inactive, MEKK2wt PB1 HTS inactive, MEKK2wt confirm inactive, MEKK2mut-MEK5 inactive and MEKK3-MEK5 inh inactive.
Screening C[C@H](CO)N1C[C@H](C)[C@@H](CN(C)Cc2ccncc2)Oc2c(NS(=O)(=O)c3cccs3)cccc2C1=O returned PREPL inh inactive, UBC13 polyUb inactive and ATG4B inhibitor inactive.
Screening Cc1cc(C)n2nc(SCC(=O)NCc3ccco3)nc2n1 returned MEKK2mut PB1 HTS inactive, PREPL inh inactive, UBC13 polyUb inactive, MEKK3 PB1 HTS 77.0[inhibitor], ATG4B inhibitor inactive, MEKK2wt PB1 HTS inactive, MEKK2wt confirm inactive, MEKK2mut-MEK5 inactive and MEKK3-MEK5 inh inactive.
Cc1cc(C)c2nc3sc(C(=O)N4CCOCC4)c(N)c3cc2c1 was read as MEKK2mut PB1 HTS inactive, PREPL inh inactive, UBC13 polyUb inactive, MEKK3 PB1 HTS 29[inhibitor], ATG4B inhibitor inactive, MEKK2wt PB1 HTS 17[inhibitor], MEKK2wt confirm inactive, MEKK2mut-MEK5 inactive and MEKK3-MEK5 inh inactive.
`c1ccc(-c2cc3ccccc3nc2N2CCCC2)cc1` gave MEKK2mut PB1 HTS inactive, PREPL inh inactive, UBC13 polyUb inactive, MEKK3 PB1 HTS inactive, ATG4B inhibitor inactive and MEKK2wt PB1 HTS inactive.
`O=C(NNC(=O)c1ccccc1-n1cccc1)c1ccc(Cl)nc1` gave PREPL inh inactive, UBC13 polyUb inactive and ATG4B inhibitor inactive.
`Cc1ccc(CNc2nc(C)nc3sc4c(c23)CCC4)cc1` gave MEKK2mut PB1 HTS inactive, PREPL inh inactive, UBC13 polyUb inactive, MEKK3 PB1 HTS inactive, ATG4B inhibitor inactive and MEKK2wt PB1 HTS inactive.
CC1CN(C(=O)CCCN2C(=O)c3ccccc3C2=O)CC(C)O1 (stereo not given) was read as MEKK2mut PB1 HTS inactive, UBC13 polyUb inactive, MEKK3 PB1 HTS inactive, ATG4B inhibitor inactive and MEKK2wt PB1 HTS inactive.
`CCOC(=O)c1c(NC(=O)C(=O)N/N=C/c2ccccc2O)sc2c1CCCCC2` gave MEKK2mut PB1 HTS inactive, PREPL inh inactive, UBC13 polyUb inactive, MEKK3 PB1 HTS 137, ATG4B inhibitor inactive, MEKK2wt PB1 HTS inactive, MEKK2wt confirm inactive, MEKK2mut-MEK5 inactive and MEKK3-MEK5 inh inactive.
Screening N/C(=N\N=C\c1ccco1)SC1CC(=O)N(c2ccc(C(=O)O)cc2)C1=O (stereo not given) returned MEKK2mut PB1 HTS inactive, PREPL inh inactive, UBC13 polyUb inactive, MEKK3 PB1 HTS 135, ATG4B inhibitor inactive, MEKK2wt PB1 HTS inactive, MEKK2wt confirm inactive, MEKK2mut-MEK5 inactive and MEKK3-MEK5 inh inactive.
`COc1cc[n+]([O-])cc1[N+](=O)[O-]` gave ATG4B inhibitor inactive.
Screening CCCCCCCCCCCCN1C/C(=C\C(=O)OCC)c2cc(C(F)(F)F)ccc2S1(=O)=O returned MEKK2mut PB1 HTS 51, PREPL inh inactive, UBC13 polyUb inactive, MEKK3 PB1 HTS inactive, ATG4B inhibitor inactive, MEKK2wt PB1 HTS 67, MEKK2wt confirm inactive, MEKK2mut-MEK5 inactive and MEKK3-MEK5 inh inactive.
Screening CCOc1ccc2nc(N(CCN(C)C)C(=O)c3ccc4c(c3)CCCC4)sc2c1 returned MEKK2mut PB1 HTS 25, PREPL inh inactive, UBC13 polyUb inactive, MEKK3 PB1 HTS inactive, ATG4B inhibitor inactive, MEKK2wt PB1 HTS 152, MEKK2wt confirm inactive, MEKK2mut-MEK5 inactive and MEKK3-MEK5 inh inactive.
`CCC(=O)Nc1nc(-c2ccc3c(c2)CC(C)N3S(C)(=O)=O)cs1` (stereo not given) gave MEKK2mut PB1 HTS inactive, PREPL inh inactive, UBC13 polyUb inactive, MEKK3 PB1 HTS inactive, ATG4B inhibitor inactive and MEKK2wt PB1 HTS -1.0.

Screening data as filed in PubChem.
